# Reference: PubChem BioAssay (NCI)
# Compounds without any hit were thinned out: in the full panel of roughly 83,000, 20% have a hit.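 Values shown are percent growth following 48 h exposure of cells in 96-well plates to a single concentration of compound; below 10 was considered active.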 Active and inactive are the calls of the source.
# Test system: NCI/ADR-RES ovarian
# Experiment: NCI-60 one-dose screen, 48 h (100 = growth as untreated, 0 = no growth, -100 = all killed)
# Details: 10 µM unless noted
row,Compound,growth
1,COC(=O)Cc1cc(COC(C)=O)ccc1C,107% (inactive)
2,Cc1ccc(/C=N/NC(N)=S)s1,109% (inactive)
3,Cc1cc(=O)n(Nc2ccccc2)c(O)c1C#N,102% (inactive)
4,CN(C)c1ccc(O)c2c1CC1CC3C(N(C)C)C(=O)C(C(N)=O)=C(O)C3(O)C(=O)C1=C2O (configuration not stated),66.7% (inactive)
5,C/C(=N\N=C(/C)c1cccc([N+](=O)[O-])c1)c1cccc([N+](=O)[O-])c1,93.9% (inactive)
6,CC(=O)c1ccc(C)cc1,106% (inactive)
7,O=C1Nc2ccccc2/C1=C\c1ccccc1O,84.9% (inactive)
8,CCOC(=O)Nc1nccs1,112% (inactive)
9,CCNC(=O)Oc1ccc[nH]c1=O,102% (inactive)
10,Cc1nc(C)c(C(=O)O)cc1C(=O)O,107% (inactive)
11,CC(=O)OCC1OC(n2cnc3c(=S)nc(N)[nH]c32)C(OC(C)=O)C1OC(C)=O (configuration not stated),78.4% (inactive)
12,CC(CO)(CO)C(=O)O,103% (inactive)
13,CCOC(=O)CNC,100% (inactive)
14,CC(c1ccccc1)N(C)C (configuration not stated),105% (inactive)
15,COC1CC(OC(=O)c2ccc([N+](=O)[O-])cc2)C(COC(=O)c2ccc([N+](=O)[O-])cc2)O1 (configuration not stated),108% (inactive)
16,Nc1cccc2cccc(O)c12,95.5% (inactive)
17,CC(CCC#N)(CCC#N)C(=O)c1ccccc1,106% (inactive)
18,O=[N+]([O-])c1c(Cl)ncnc1Cl,118% (inactive)
19,NS(=O)(=O)c1cc(=O)[nH]c(=O)[nH]1,109% (inactive)

row,Compound,growth
1,COc1ccc2c(Cl)cc(NC(=O)Nc3c(C)cccc3C)nc2c1,78.2% (inactive)
2,CC(=O)c1cccc(O)c1,100% (inactive)
3,Cc1nc(O)cc(=O)[nH]1,108% (inactive)
4,Cc1ccc(C)c2c1CCC2=O,101% (inactive)
5,O=C(OC1CCCC1)c1ccccc1Cl,108% (inactive)
6,CC(C)c1ccc(C(=O)OCCCl)cc1,102% (inactive)
7,CCCCNC(=O)c1ccc(OCC)cc1,100% (inactive)
8,N#Cc1ccc(OC(=O)Nc2cc(Cl)cc(Cl)c2)cc1,-4.12% [100 µM] (active)
9,CCOC(=O)C(C#N)=C1CCN(C)CC1,115% (inactive)
10,COC(CCCl)c1ccc(Cl)cc1 (configuration not stated),98.6% (inactive)
11,CCOc1ccc(C(=O)NCC(C)C)cc1,111% (inactive)
12,COc1ccc(C2CCCCC2=O)cc1 (configuration not stated),108% (inactive)
13,O=S(=O)(c1ccc(NC(=S)NCc2cccnc2)cc1)N1CCCCC1,63.4% (inactive)
14,Cc1ccc(NC(=O)c2ccccc2Cl)cc1,111% (inactive)
15,Nc1ccccc1SC1CC(=O)N(c2ccc(Cl)c(Cl)c2)C1=O (configuration not stated),95.7% (inactive)
16,OCC1CCC(O)C(CO)N1 (configuration not stated),118% (inactive)
17,CCCCCCCCNC(=O)C(C)C,117% (inactive)
18,N#C/C(=C\c1ccc2c(c1)OCO2)c1ccccc1,47.8% (inactive)
